{"source": "PubChem BioAssay (Tox21)", "note": "Values joined by “and” are separate entries in the source; they are usually repeats but may differ in a detail not shown here. Equal values may be shown once. Records with an inconclusive call do not appear. The source holds several records for some structures; these can differ, active in one and inactive in another. Active and inactive are the calls of the source. The call rests on the fitted dose curve; in most records, active means well fitted cell-killing curve with a large enough effect in the repeat runs; inconclusive means weak or mixed curves, or effect the other way; inactive means flat fitted curve, though single readings scatter. On the % scale 0 is the no-effect control and ±100 the full control effect; potency means the concentration at half of the fitted maximal effect.", "data": [{"experiment": "qHTS assay to identify small molecule agonists of the sonic hedgehog signaling (Shh) pathway - cell viability counter screen (AID 1259366); further: nearly all actives have a fitted effect of over 50% in size", "conditions": "NIH/3T3 Gli1-Luc viability, CellTiter-Fluor, 24 h; series mostly up to 92.4 µM; viability change, negative = cytotoxic: at the top concentration", "excerpt": "National Center for Advancing Translational Sciences [NCATS]\nNIH Chemical Genomics Center [NCGC]\nU.S. Environmental Protection Agency [EPA]\nNational Institutes of Environmental Health Sciences [NIEHS]\nNational Toxicology Program [NTP]\nU.S. Food and Drug Administration [FDA]\nThe sonic hedgehog (Shh) pathway is essential for normal embryonic development. Dysregulation of the Shh pathway can cause severe developmental defects in organs. Therefore chemicals that interfere with the pathway are potential developmental toxicants. A cell line designated 3T3Gli1-Luc (DMB/OARSA/CFSAN/FDA, Laurel, MD), a NIH/3T3 derived clone containing stably integrated Gli1-Luc reporter is used to detect chemical interference of the Shh pathway, by changes in the expression of the firefly Luc gene under the control of the Gli1 transcriptional response element. This cell line was used to screen Tox21 libraries for identifying and prioritizing the potential developmental toxicants that interfere Shh pathway. The cytotoxicity of the compounds was tested in parallel by measuring the cell viability using CellTiter-Fluor assay system (Promega, Madison, WI) in the same wells.\nTox21 Assay Protocol Summary:\n3T3 Gli1-Luc cells were dispensed at 2,000 per well in 5uL of culture medium into white solid bottom 1536-well plates (Greiner Bio-One, Monroe, NC) using a Multidrop Combi (Thermo Scientific, Waltham, MA) dispenser. The assay plates were incubated at 37 C and 5% CO2 for 4hr, and then 23nL of compounds dissolved in DMSO and positive control were transferred using a Pintool station (Wako, San Diego, CA). The assay plates were incubated at 37C and 5% CO2 for 24hr. For viability read, after 23hr of compound treatment, 1uL of CellTiter-Fluor reagent (Promega Corporation, Madison, WI) was added to each well of the assay plates using Flying Reagent Dispenser (FRD, Aurora Discovery, San Diego, CA) and incubated the assay plates at 37C for 1hr. The fluorescence signal was quantified using a ViewLux plate reader (Perkin Elmer, Shelton, CT).", "values": [{"compound": "c1ccc(Nc2ccc3ccccc3c2)cc1", "viability change, negative = cytotoxic": "-20.5% (inactive)"}, {"compound": "O=[N+]([O-])c1cc(Cl)ccc1Cl", "viability change, negative = cytotoxic": "-5.52% (inactive)"}, {"compound": "N#CCc1ccc(Cl)cc1", "viability change, negative = cytotoxic": "3.92% (inactive)"}, {"compound": "Nc1ccccc1C(=O)OC/C=C/c1ccccc1", "viability change, negative = cytotoxic": "-21.2% (inactive)"}, {"compound": "CC(C)[C@H](C(=O)O[C@H](C#N)c1cccc(Oc2ccccc2)c1)c1ccc(Cl)cc1", "viability change, negative = cytotoxic": "14% (inactive)"}, {"compound": "Clc1ccc(C(Cl)(Cl)Cl)c(Cl)c1", "viability change, negative = cytotoxic": "0.785% (inactive)"}, {"compound": "O=[N+]([O-])c1ccc(Oc2ccc(C(F)(F)F)cc2[N+](=O)[O-])cc1", "viability change, negative = cytotoxic": "3.65% (inactive)"}, {"compound": "COP(=S)(OC)Oc1cc(Cl)c(Br)cc1Cl", "viability change, negative = cytotoxic": "7.57% (inactive)"}, {"compound": "C[C@]12CC[C@H](O)C[C@H]1CC[C@@H]1[C@@H]2C[C@@H](O)[C@]2(C)[C@@H](C3=CC(=O)OC3)CC[C@]12O", "viability change, negative = cytotoxic": "4.85% (inactive)"}, {"compound": "CN(C)C1CSSSC1", "viability change, negative = cytotoxic": "14.3% (inactive)"}, {"compound": "CC(C)CCCCCOC(=O)c1ccccc1C(=O)OCCCCCC(C)C", "viability change, negative = cytotoxic": "12.2% (inactive)"}, {"compound": "CCOP(=O)(NC(C)C)Oc1ccc(SC)c(C)c1", "note": "(stereo not given)", "viability change, negative = cytotoxic": "-9.91% (inactive)"}, {"compound": "N#Cc1ccccc1Cl", "viability change, negative = cytotoxic": "-2.52% (inactive)"}, {"compound": "S=C=Nc1cccc2ccccc12", "Potency": "53.9 µM (active)"}, {"compound": "COP(N)(=S)OC", "viability change, negative = cytotoxic": "5.38% (inactive)"}, {"compound": "Cc1cc(C)cc(OP(=O)(Oc2cc(C)cc(C)c2)Oc2cc(C)cc(C)c2)c1", "viability change, negative = cytotoxic": "7.29% (inactive)"}, {"compound": "CC(C)(C)C(O)C(Oc1ccc(-c2ccccc2)cc1)n1cncn1", "note": "(stereo not given)", "Potency": "30.6 µM (active)"}, {"compound": "CC(=O)c1ccc(-c2ccccc2)cc1", "viability change, negative = cytotoxic": "-8.95% (inactive)"}, {"compound": "N#CC(Cl)Cl", "viability change, negative = cytotoxic": "-19.4% (inactive)"}, {"compound": "C[C@@H](Oc1ccc(Cl)cc1Cl)C(=O)O", "viability change, negative = cytotoxic": "1.88% (inactive)"}, {"compound": "O=C(CBr)c1ccc(O)cc1", "viability change, negative = cytotoxic": "-7.82% (inactive)"}, {"compound": "CN(C)[C@@H]1C(=O)C(C(N)=O)=C(O)[C@@]2(O)C(=O)C3=C(O)c4c(O)ccc(Cl)c4[C@@](C)(O)[C@H]3C[C@@H]12", "viability change, negative = cytotoxic": "2.64% (inactive)"}, {"compound": "ClCc1ccc(Cl)cc1Cl", "viability change, negative = cytotoxic": "4.46% (inactive)"}, {"compound": "COCC(=O)N(c1c(C)cccc1C)[C@H](C)C(=O)OC", "viability change, negative = cytotoxic": "3.2% (inactive)"}, {"compound": "CCCCCCCCCCCCCCCC[N+](C)(C)C", "Potency": "54.5 µM (active) and inactive"}, {"compound": "CC(=O)c1cc(C(C)(C)C)cc2c1CCC2(C)C", "viability change, negative = cytotoxic": "-1.09% (inactive)"}, {"compound": "O=CC(Br)(Br)Br", "Potency": "24.3 µM (active)"}, {"compound": "O=C(O)COc1nc(Cl)c(Cl)cc1Cl", "viability change, negative = cytotoxic": "6.09% (inactive)"}, {"compound": "COc1cc(N)c(Cl)cc1C(=O)NC1CN2CCC1CC2", "note": "(stereo not given)", "viability change, negative = cytotoxic": "-9.93% [at 42.5 µM] (inactive)"}, {"compound": "Nc1ccc(Sc2ccc(N)cc2)cc1", "viability change, negative = cytotoxic": "0.187% (inactive)"}, {"compound": "COC(=O)N(C(=O)N1CO[C@@]2(C(=O)OC)Cc3cc(Cl)ccc3C2=N1)c1ccc(OC(F)(F)F)cc1", "viability change, negative = cytotoxic": "-0.308% (inactive)"}, {"compound": "ClC1=C(Cl)C2(Cl)C3C(Cl)C(Cl)CC3C1(Cl)C2(Cl)Cl", "note": "(stereo not given)", "Potency": "43.1 µM (active) and 61.1 µM (active)"}, {"compound": "Oc1c(Br)c(Br)c(Br)c(Br)c1Br", "viability change, negative = cytotoxic": "-13.8% (inactive)"}, {"compound": "COP(=O)(OC)SCn1c(=O)oc2cc(Cl)cnc21", "viability change, negative = cytotoxic": "-4.37% (inactive)"}, {"compound": "Oc1ccc(C(c2ccc(O)cc2)(C(F)(F)F)C(F)(F)F)cc1", "viability change, negative = cytotoxic": "-7.75% (inactive)"}, {"compound": "O=C(NC(=O)c1c(F)cccc1F)Nc1cc(Cl)c(OC(F)(F)C(F)F)c(Cl)c1", "viability change, negative = cytotoxic": "4.49% (inactive)"}, {"compound": "c1cc[c]([Sb]([c]2ccccc2)[c]2ccccc2)cc1", "viability change, negative = cytotoxic": "-14.3% (inactive)"}, {"compound": "COc1ccc(N)cc1N", "Potency": "9.99 µM (active) and 29.4 µM (active)"}, {"compound": "CC(C)CC(C)Nc1ccc(Nc2ccccc2)cc1", "note": "(stereo not given)", "Potency": "26.8 µM (active)"}, {"compound": "CC(C)OC(=O)C(O)(c1ccc(Cl)cc1)c1ccc(Cl)cc1", "viability change, negative = cytotoxic": "-4.18% (inactive)"}]}]}
